Only some compounds are listed: those with a hit (about 11% of all), similar ones and a draw of the others.
NPR1 antag = antagonists of human natriuretic peptide receptor Npr1; P16066; HEK293 hNpr1 GloSensor cGMP, ANP-stimulated luminescence; Potency, µM (titrated, usually from 46.3 µM), hits mostly inhibitors; 76,000 compounds, 1.6% hits; AID 1347048; note: nearly all actives have a fitted effect of over 60% in size
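HEK293 cells stably expressing human Npr1 and cGMP GloSensor pGS-40F, loaded 2 h with 2% GloSensor reagent, given compound 30 min at room temperature. Luminescence read before and 20 min after 0.1 nM hNppA.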
HEK cytotox = cytotoxic compounds in HEK 293 cells; HEK 293 viability, ATP luminescence (CellTiter-Glo), 48-72 h; Potency, µM (titrated, usually from 115 µM), most hits filed as inhibitors; 94,000 compounds, 6.6% hits; AID 1345083; active = well fitted curve in the direction sought with a large enough effect; inconclusive = small, poorly fitted or top-dose-only effect, or another doubt; inactive = no such curve, though single readings can be large; an effect the other way counts as inactive or inconclusive; note: nearly all actives have a fitted effect of over 60% in size
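CellTiter-Glo luminescence (cellular ATP) was read after 48 or 72 hr of compound exposure at 37 degree Celsius. Cells were HEK 293 plated at 250 cells/well.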
3T3 cytotox = kills NIH 3T3 cells; NIH 3T3 viability, CellTiter-Glo ATP luminescence, 48-72 h; Potency, µM (titrated, usually from 96.7 µM), most hits filed as inhibitors; 94,000 compounds, 4.3% hits; AID 1345082; active = well fitted curve in the direction sought with a large enough effect; inconclusive = small, poorly fitted or top-dose-only effect, or another doubt; inactive = no such curve, though single readings can be large; an effect the other way counts as inactive or inconclusive; note: nearly all actives have a fitted effect of over 55% in size
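NIH 3T3 cells at 400 cells/well received 23 nL of compound by pintool and were incubated 48 or 72 h at 37 °C. Viability was read as ATP-coupled CellTiter-Glo luminescence.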
FLuc inh = inhibitors of firefly (Photinus pyralis) luciferase; 76,000 compounds, 2.5% hits; purified P. pyralis luciferase, luminescence, biochemical; Potency, µM (highest dose often 115 µM), most hits filed as inhibitors; AID 1347043; active = well fitted curve in the direction sought with a large enough effect; inconclusive = small, poorly fitted or top-dose-only effect, or another doubt; inactive = no such curve, though single readings can be large; an effect the other way counts as inactive or inconclusive; note: nearly all actives have a fitted effect of over 65% in size
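Purified 10nM P. pyralis luciferase with 10uM D-luciferin and 10uM ATP in 50mM Tris acetate pH 7.5, 10mM Mg acetate, 0.01% Tween-20, 0.05% BSA. qHTS titration; luminescence read by CCD imager.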
Npr1 antag conf = hNpr1 antagonism, confirmation assay. Potency, µM (series often up to 57.6 µM), actives largely listed as inhibitors. HEK293 hNpr1 cGMP GloSensor luminescence, ANP-stimulated. shares compounds with NPR1 antag. 1,400 compounds, 76% hits; note: nearly all actives have a fitted effect of over 70% in size
Npr2 selectivity = antagonizes human Npr2, subtype selectivity check; shares compounds with NPR1 antag; HEK293 hNpr2 GloSensor cGMP luminescence, CNP-stimulated; Potency, µM (titrated, usually from 57.6 µM), usual class: inhibitors; 1,400 compounds, 67% hits; note: nearly all actives have a fitted effect of over 70% in size
Target sequence (P20594 whole entry, looked up): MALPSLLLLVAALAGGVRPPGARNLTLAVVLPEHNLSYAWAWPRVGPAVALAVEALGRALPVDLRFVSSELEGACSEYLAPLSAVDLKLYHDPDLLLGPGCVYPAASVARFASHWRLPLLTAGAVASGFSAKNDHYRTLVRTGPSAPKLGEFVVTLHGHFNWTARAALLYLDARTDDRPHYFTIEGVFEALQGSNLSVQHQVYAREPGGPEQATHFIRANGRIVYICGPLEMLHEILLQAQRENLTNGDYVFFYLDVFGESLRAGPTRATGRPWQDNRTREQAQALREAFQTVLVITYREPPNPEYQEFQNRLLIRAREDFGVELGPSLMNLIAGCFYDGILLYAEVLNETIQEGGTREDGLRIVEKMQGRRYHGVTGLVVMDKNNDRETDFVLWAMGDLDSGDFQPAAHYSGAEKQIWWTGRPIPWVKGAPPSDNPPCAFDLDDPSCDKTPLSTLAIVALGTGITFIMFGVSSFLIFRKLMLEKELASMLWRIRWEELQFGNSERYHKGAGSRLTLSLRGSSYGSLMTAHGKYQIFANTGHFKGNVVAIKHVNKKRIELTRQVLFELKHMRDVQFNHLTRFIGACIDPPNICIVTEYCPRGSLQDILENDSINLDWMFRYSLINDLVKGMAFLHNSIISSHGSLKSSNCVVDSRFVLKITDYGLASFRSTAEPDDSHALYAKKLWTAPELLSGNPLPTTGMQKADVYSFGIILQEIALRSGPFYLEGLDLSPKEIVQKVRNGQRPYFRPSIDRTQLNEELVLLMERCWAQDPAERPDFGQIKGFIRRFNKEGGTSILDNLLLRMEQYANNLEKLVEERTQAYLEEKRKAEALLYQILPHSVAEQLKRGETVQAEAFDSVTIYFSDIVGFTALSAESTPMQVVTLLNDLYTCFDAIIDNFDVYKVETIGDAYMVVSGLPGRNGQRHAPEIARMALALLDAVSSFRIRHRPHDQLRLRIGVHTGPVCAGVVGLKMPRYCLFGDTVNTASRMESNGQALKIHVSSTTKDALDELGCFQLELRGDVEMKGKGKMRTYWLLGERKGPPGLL
FLuc inh counter = counter-screen for Npr1 antagonists: firefly luciferase inhibitors | Potency, µM (doses to about 57.6 µM), hits mostly inhibitors | 1,400 compounds, 0.7% hits | shares compounds with NPR1 antag | AID 1347047 | purified FLuc enzyme, luminescence, Km substrate; active = well fitted curve in the direction sought with a large enough effect; inconclusive = small, poorly fitted or top-dose-only effect, or another doubt; inactive = no such curve, though single readings can be large; an effect the other way counts as inactive or inconclusive
GloSensor ctrl = counter-screen for Npr1 antagonists: GloSensor control cell line; shares compounds with NPR1 antag; HEK293 GloSensor cGMP, SNP-stimulated, luminescence; Potency, µM (titrated, usually from 57.6 µM), most hits filed as inhibitors; 1,400 compounds, 69% hits; AID 1347051; note: nearly all actives have a fitted effect of over 70% in size
Large screens that a line does not name were inactive (follow-up assays come after a bar, where shown). Unless noted, calls come from the whole dose curve.

O=C(c1nc2cccnc2n(Cc2ccccc2)c1=O)N1CCN(Cc2ccccc2)CC1	HEK cytotox inconclusive (no result: NPR1 antag, FLuc inh)
COc1ccc(-c2noc(CC3CCN(C(=O)CCc4ccccc4)CC3)n2)cc1	NPR1 antag 13µM, HEK cytotox 35µM, 3T3 cytotox inconclusive | Npr1 antag conf 19µM | Npr2 selectivity 22µM | FLuc inh counter inactive | GloSensor ctrl 17µM
CC1=C(C(=O)OC(C)C)C(c2ccccc2F)N2C(CC(=O)N3CCCC3)=CSC2=N1 (centres undefined)	NPR1 antag inconclusive | Npr1 antag conf inconclusive | Npr2 selectivity inconclusive | FLuc inh counter inactive | GloSensor ctrl inconclusive
CCCCCC(=O)N1C[C@@H](C(=O)OCC)[C@@H]2Oc3ccccc3[C@@H]21	3T3 cytotox inconclusive (no result: NPR1 antag, FLuc inh)
COC(=O)C1=C(C)N=C2SC=C(CC(=O)N3CCC(C)CC3)N2C1c1cccc(OC)c1 (centres undefined)	NPR1 antag inconclusive, HEK cytotox 39.8µM, 3T3 cytotox inconclusive | Npr1 antag conf inconclusive | Npr2 selectivity 19.3µM | FLuc inh counter inactive | GloSensor ctrl inactive
COc1ccc(C(=O)N2CCC(Cc3nc(-c4ccc(F)cc4)no3)CC2)c(OC)n1	NPR1 antag 2.8µM, HEK cytotox inconclusive, 3T3 cytotox inconclusive | Npr1 antag conf 3.4µM | Npr2 selectivity 4.8µM | FLuc inh counter inactive | GloSensor ctrl 4.8µM
COc1cccc(CNC(=O)C2CCCCC(=O)N2Cc2ccccc2)c1 (centres undefined)	none (no result: NPR1 antag, FLuc inh)
COc1ccccc1-c1ccc2c(C(=O)NCc3cccs3)nn(C)c2n1	HEK cytotox inconclusive (no result: NPR1 antag, FLuc inh)
Cc1cccc(OC2CN(C(=O)c3ccc(CCC(C)(C)O)cc3)C2)c1	HEK cytotox inconclusive, 3T3 cytotox inconclusive
COc1ccccc1CCC(=O)N1CCC2(CC1)N=C(c1cccc(Br)c1)NO2	HEK cytotox inconclusive, 3T3 cytotox inconclusive | Npr1 antag conf inconclusive | Npr2 selectivity inconclusive | FLuc inh counter inactive | GloSensor ctrl inactive
COc1ccc(NC(=O)O[C@@H]2C=C[C@H](c3c(C)nn(-c4ccc(F)cc4)c3C)C2)cc1	HEK cytotox inconclusive, 3T3 cytotox inconclusive, FLuc inh inconclusive
COc1ccc(CN2C[C@H]3CN(Cc4ccc(C)cc4)CCN3C2=O)cc1	NPR1 antag 17.8µM, HEK cytotox inconclusive, 3T3 cytotox inconclusive | Npr1 antag conf 17.7µM | Npr2 selectivity 22.2µM | FLuc inh counter inactive | GloSensor ctrl 19.8µM
Cc1ccc(CN2CCc3nc(C(=O)Nc4ccc(Cl)cc4)oc3CC2)cc1	NPR1 antag 14µM, HEK cytotox inconclusive, 3T3 cytotox inconclusive | Npr1 antag conf 11µM | Npr2 selectivity 9.9µM | FLuc inh counter inactive | GloSensor ctrl 14µM
COc1ccc(F)cc1Nc1cnc2ccc(N(C)Cc3cccnc3)nn12	NPR1 antag 7.94µM, HEK cytotox 35.5µM, 3T3 cytotox inconclusive | Npr1 antag conf 25µM | Npr2 selectivity 25µM | FLuc inh counter inactive | GloSensor ctrl 17.7µM
O=C(NC1CC1)c1cc(-c2ccccc2F)cc2c1OCCN2Cc1cccnc1	HEK cytotox 100µM, 3T3 cytotox 89µM | Npr1 antag conf inconclusive | Npr2 selectivity inconclusive | FLuc inh counter inactive | GloSensor ctrl inactive
O=C(Nc1ccccc1)O[C@@H]1CO[C@H]2[C@@H]1OC[C@@H]2NC(=O)c1ccc2c(c1)OCO2	NPR1 antag 32µM, HEK cytotox inconclusive, 3T3 cytotox inconclusive | Npr1 antag conf inconclusive | Npr2 selectivity inconclusive | FLuc inh counter inactive | GloSensor ctrl inconclusive
CCNC(=O)N1CCCCCCNC(=O)[C@@H]2C[C@@H](c3nc(Cc4ccccc4)no3)C[C@@H]21	none
O=C(Cc1ccsc1)N1CCC(Cc2nc(-c3ccc(F)cc3)no2)CC1	NPR1 antag 5µM, HEK cytotox inconclusive, 3T3 cytotox inconclusive | Npr1 antag conf 4.8µM | Npr2 selectivity 4.8µM | FLuc inh counter inactive | GloSensor ctrl 3.9µM
O=C(NCc1cccc(F)c1)c1csc(N2CCN(c3ccc(Cl)cc3)CC2)n1	NPR1 antag 13µM, HEK cytotox inconclusive | Npr1 antag conf 24µM | Npr2 selectivity 24µM | FLuc inh counter inactive | GloSensor ctrl 22µM
Cc1ccsc1C(=O)N1CCC2(CC1)N=C(c1cccc(Br)c1)NO2	NPR1 antag 13µM, HEK cytotox inconclusive, 3T3 cytotox inconclusive | Npr1 antag conf 27µM | Npr2 selectivity inconclusive | FLuc inh counter inactive | GloSensor ctrl 27µM
COc1cccc(CN(C)Cc2ccc(C)o2)c1O	none
O=C(Cn1cccc1-c1nc(-c2ccccc2)no1)Nc1ccc2c(c1)OCCO2	HEK cytotox inconclusive
O=C(Nc1ccc(Cl)cc1)c1nc2c(o1)CCN(Cc1ccc3c(c1)CCO3)CC2	NPR1 antag 5µM, HEK cytotox inconclusive, 3T3 cytotox inconclusive | Npr1 antag conf 6.3µM | Npr2 selectivity 11µM | FLuc inh counter inactive | GloSensor ctrl 8.9µM
Cc1ccc(C(=O)N2CCN(c3cc(-c4cccs4)[nH]n3)CC2)c(C)c1	NPR1 antag inconclusive, HEK cytotox 44.7µM, 3T3 cytotox 7.94µM | Npr1 antag conf 27.3µM | Npr2 selectivity 24.3µM | FLuc inh counter inactive | GloSensor ctrl 27.3µM
CCOC(=O)C1=C(C)N=C2SC=C(CC(=O)NCc3ccco3)N2C1c1ccccc1Cl (centres undefined)	NPR1 antag 11µM, HEK cytotox inconclusive | Npr1 antag conf inconclusive | Npr2 selectivity inconclusive | FLuc inh counter inactive | GloSensor ctrl inactive
CCCCn1c(CN(C)Cc2cnn(-c3ccccc3C)c2)cnc1S(=O)(=O)CC	HEK cytotox inconclusive, 3T3 cytotox inconclusive
Cc1cc(=O)n(CC(=O)Nc2ccc(Cl)cc2F)c(N(C)Cc2ccccc2)n1	NPR1 antag 12.6µM, HEK cytotox inconclusive | Npr1 antag conf 24.3µM | Npr2 selectivity inconclusive | FLuc inh counter inactive | GloSensor ctrl inconclusive
COc1cccc(CN2CCCC3(CCN(C(=O)c4ccc(OC)nc4OC)C3)C2)c1 (centres undefined)	HEK cytotox inconclusive, 3T3 cytotox inconclusive
O=C(C[C@@H]1CCNC[C@@H]1Cc1cc(-c2ccccc2)on1)NCc1cccnc1	none
CCN1CCN(c2ncnc3c2CN(C2CCCCC2)C(=O)CN3C)CC1	none (no result: NPR1 antag, FLuc inh)
CC(C)Oc1cccc(-c2nnc(CCC(=O)NCCOc3ccccc3)c(=O)[nH]2)c1	none
CSc1ccc2cc(CN3CCCC(O)C3)c(-c3ccc(Cl)cc3)nc2c1 (centres undefined)	HEK cytotox inconclusive, 3T3 cytotox inconclusive
